From PubChem BioAssay (NCI)
The panel holds about 79,000 compounds, 15% with a hit somewhere; the sample as a whole holds those more often. Values without a mark were called inactive. Active and inactive are the calls of the source. Cut-off read from the data, not from the text of the source: active = growth inhibition above about 70%; inactive = the rest.

Test: NCI Yeast Anticancer Drug Screen. Data for the cln2 rad14 strain (AID 165);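 note: 0% = growth equal to vehicle treated cultures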
Settings: S. cerevisiae cln2 rad14 strain, stronger effect = higher value
Description: Growth inhibition of yeast strains with defined genetic alterations is measured as a screen for potential anti-cancer activity. Selected strains with alterations in DNA damage repair or cell cycle control were exposed to compounds and growth inhibition was measured relative to vehicle treated controls. The strain used in this assay is cln2 rad14

[1] = at 5.0 µM (retest, dose inferred, filed as 0.5)
[2] = at 50.0 µM (retest, dose inferred, filed as 5.0)

Row | SMILES | growth inhibition [1] | growth inhibition [2] | growth inhibition (at 50.0 µM)
1 | CCCCCCCCCCCCCCCCC#N | 2% | 0% | 16.2%
2 | CC(O)c1c2ccccc2cc2ccccc12 (configuration not stated) | -32% | 50% | 16.8%
3 | C/C(=N\OC(=O)c1ccccc1)[N+](=O)[O-] | -27% | 99% (active) | 81.8% (active)
4 | CC(=O)O/C=C1\c2ccccc2CCC1c1ccc2ccccc2c1 (configuration not stated) | -19% | -22% | 1.45%
5 | COc1cc(C(c2cc3c(cc2O)OCO3)N2CCN(C(c3cc(OC)c(OC)c(OC)c3)c3cc4c(cc3O)OCO4)CC2)cc(OC)c1OC (configuration not stated) | -6% | 93% (active) | -35%
6 | O=C(O)C1(Cc2ccc3c(c2)CCC3)Cc2cc3c(cc2C1)CCC3 | -1% | -1% | 82% (active)
7 | CCOc1ccccc1NC1=C(Cl)C(=O)c2ccccc2C1=O | 99% (active) | 98% (active) | 97% (active)
8 | Cc1cc(N)c(C)c2c1[nH]c1ccc(Br)cc12 | -4% | 58% | 17.7%
9 | O=C(c1ccc(O)c(Br)c1)c1cc(Br)ccc1O | 86% (active) | 99% (active) | 95.3% (active)
10 | O=C1/C(=C/c2ccc([N+](=O)[O-])cc2)CNC/C1=C\c1ccc([N+](=O)[O-])cc1 | 73% (active) | 97% (active) | 74% (active)
11 | O=c1nc(N2CCCC2)nc(N2CCCC2)s1 | 14% | -5% | -38.6%
12 | O=C1C=CC(=O)N1c1cccc([N+](=O)[O-])c1 | 84% (active) | 99% (active) | 99.7% (active)
13 | CN(NC(=O)CC(=O)NN(C)C(=S)c1ccccc1)C(=S)c1ccccc1 | 60% | 69% | 73.8% (active)
14 | CC(=O)SC1C(=O)N(C)C(SC(C)=O)C(=O)N1C (configuration not stated) | -1% | 0% | 95% (active)
